Common to all, as to assay: DAPPL (digital affinity profiling via proximity ligation, sequencing); 10 mM Tris-HCl pH 7.5, 50 mM NaCl, 1 mM DTT, 4% glycerol, room temperature, 30 min; GST-TFs on glutathione beads, 16-mer random dsDNA library, 0.1% formaldehyde crosslink after washing; high values mean tight binding
Common to all, as to settings: protein: recombinant; tags: N-terminal GST; dsDNA, one strand shown

In one test the target is T1, FLI1 (Homo sapiens, UniProt Q01543 1-452).
T1 sequence: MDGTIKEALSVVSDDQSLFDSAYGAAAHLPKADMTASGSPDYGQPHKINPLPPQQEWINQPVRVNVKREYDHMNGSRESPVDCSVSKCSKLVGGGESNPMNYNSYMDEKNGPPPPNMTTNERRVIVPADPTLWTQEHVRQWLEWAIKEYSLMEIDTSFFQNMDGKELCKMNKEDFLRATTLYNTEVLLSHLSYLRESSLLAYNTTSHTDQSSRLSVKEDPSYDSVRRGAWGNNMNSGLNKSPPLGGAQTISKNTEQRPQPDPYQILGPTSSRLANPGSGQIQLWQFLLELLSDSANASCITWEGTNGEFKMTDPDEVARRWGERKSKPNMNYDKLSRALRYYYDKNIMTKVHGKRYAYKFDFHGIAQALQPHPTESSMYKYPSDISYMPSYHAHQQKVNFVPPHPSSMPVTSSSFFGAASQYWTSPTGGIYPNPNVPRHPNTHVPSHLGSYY
The gist of the method: (§1)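 Binding signal is given per hexamer as its read frequency for a factor divided by its frequency in the tag-only sample. GST-fused human transcription factors were expressed in yeast, captured on glutathione beads, barcoded with DNA and pooled with that sample, then incubated with 200 nmole of a 16-mer random double-stranded DNA library in Tris/NaCl/DTT/glycerol buffer for 30 min at room temperature. The pools were then washed, crosslinked, proximity-ligated, amplified by PCR and sequenced on an Illumina NextSeq500.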

The next test addresses T2, ELK1 (Homo sapiens, UniProt P19419 1-428).
T2 sequence: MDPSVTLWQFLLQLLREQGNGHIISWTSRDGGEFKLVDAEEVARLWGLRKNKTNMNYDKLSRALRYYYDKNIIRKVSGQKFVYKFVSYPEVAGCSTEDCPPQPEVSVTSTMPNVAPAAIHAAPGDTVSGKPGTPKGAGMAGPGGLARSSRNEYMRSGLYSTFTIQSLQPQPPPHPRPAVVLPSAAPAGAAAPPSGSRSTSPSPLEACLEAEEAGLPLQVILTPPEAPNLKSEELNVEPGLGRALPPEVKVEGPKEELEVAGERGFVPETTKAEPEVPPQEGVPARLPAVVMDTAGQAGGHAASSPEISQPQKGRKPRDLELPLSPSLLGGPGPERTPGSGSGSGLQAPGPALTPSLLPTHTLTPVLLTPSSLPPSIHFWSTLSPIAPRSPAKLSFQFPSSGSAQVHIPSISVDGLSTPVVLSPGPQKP
The gist of the method:
as §1

A further test addresses T3, GABPA (Homo sapiens, UniProt Q06546 1-454).
T3 sequence: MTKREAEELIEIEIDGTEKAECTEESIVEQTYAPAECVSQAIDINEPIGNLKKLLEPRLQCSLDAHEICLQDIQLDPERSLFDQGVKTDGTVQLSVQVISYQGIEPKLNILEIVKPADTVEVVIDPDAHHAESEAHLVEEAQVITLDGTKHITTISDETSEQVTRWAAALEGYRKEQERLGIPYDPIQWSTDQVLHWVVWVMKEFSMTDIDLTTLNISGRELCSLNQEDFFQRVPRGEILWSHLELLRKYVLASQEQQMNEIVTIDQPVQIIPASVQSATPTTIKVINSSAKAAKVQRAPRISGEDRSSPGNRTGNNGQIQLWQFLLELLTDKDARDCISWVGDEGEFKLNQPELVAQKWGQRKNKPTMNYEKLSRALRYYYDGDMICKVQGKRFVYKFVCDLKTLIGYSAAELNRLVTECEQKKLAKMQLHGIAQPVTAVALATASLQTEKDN
The essentials:
as §1

Another test addresses T4, ERG (Homo sapiens, UniProt P11308 1-479).
T4 sequence: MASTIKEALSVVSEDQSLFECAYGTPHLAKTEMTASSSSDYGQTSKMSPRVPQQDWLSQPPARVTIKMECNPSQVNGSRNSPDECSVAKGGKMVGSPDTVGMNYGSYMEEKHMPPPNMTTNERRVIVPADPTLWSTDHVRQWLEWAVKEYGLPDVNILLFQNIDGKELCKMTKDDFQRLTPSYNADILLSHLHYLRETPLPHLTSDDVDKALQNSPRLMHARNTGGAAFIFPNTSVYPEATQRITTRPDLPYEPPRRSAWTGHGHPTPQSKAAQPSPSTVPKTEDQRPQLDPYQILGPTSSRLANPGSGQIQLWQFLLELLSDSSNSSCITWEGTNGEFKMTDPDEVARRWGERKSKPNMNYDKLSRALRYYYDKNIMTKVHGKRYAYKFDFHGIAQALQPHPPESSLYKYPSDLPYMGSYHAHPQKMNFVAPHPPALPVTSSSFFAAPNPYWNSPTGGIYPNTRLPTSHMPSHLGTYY
The gist of the method:
as §1

For another test, the target named is ELF1 (Homo sapiens, UniProt P32519 1-619). The gist of the method: as §1
ELF1, sequence (P32519 whole entry): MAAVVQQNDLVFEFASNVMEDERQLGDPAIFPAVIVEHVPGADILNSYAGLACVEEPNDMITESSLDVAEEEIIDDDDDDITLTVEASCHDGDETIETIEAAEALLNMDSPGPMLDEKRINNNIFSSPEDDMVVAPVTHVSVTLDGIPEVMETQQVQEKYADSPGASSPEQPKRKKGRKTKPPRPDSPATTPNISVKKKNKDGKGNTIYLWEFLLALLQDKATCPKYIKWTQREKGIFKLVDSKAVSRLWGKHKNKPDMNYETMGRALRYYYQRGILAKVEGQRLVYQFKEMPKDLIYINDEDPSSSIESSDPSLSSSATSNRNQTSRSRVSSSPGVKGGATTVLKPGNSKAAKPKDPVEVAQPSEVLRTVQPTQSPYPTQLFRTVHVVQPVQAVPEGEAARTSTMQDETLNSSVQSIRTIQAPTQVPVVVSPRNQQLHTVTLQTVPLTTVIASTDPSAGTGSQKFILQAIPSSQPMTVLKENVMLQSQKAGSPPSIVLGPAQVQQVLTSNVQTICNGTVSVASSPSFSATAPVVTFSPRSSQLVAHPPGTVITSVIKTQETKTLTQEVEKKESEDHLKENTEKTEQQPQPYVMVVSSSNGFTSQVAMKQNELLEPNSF
A further test deals with T5, EHF (Homo sapiens, UniProt Q9NZC4 1-300).
T5 sequence: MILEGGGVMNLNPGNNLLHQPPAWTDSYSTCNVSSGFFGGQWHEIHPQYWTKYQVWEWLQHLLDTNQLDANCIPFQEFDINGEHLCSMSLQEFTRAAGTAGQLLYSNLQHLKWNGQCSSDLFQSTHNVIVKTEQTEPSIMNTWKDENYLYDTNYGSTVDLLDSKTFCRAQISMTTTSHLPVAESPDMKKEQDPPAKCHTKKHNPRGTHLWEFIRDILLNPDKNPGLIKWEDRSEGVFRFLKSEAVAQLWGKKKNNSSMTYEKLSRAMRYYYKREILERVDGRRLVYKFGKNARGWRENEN
The essentials: as §1

A further test addresses SPI1 (Homo sapiens, UniProt P17947 1-270). The gist of the method:
as §1

A further test concerns the target SPIB (Homo sapiens, UniProt Q01892 1-262). The gist of the method:
as §1

For a further test, the target named is T6, ELK3 (Homo sapiens, UniProt P41970 1-407).
T6 sequence: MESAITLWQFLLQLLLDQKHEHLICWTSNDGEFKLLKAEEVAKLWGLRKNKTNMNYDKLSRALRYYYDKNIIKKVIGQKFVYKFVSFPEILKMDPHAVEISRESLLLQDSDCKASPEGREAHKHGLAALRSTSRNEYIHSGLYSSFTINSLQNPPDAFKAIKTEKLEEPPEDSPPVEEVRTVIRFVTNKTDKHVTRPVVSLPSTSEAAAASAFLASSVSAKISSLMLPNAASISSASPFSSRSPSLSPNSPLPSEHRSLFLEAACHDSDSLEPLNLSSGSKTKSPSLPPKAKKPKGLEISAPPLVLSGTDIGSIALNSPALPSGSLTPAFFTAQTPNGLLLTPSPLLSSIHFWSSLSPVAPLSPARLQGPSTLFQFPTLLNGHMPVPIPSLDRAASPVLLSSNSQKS
The gist of the method:
as §1

Another test has as its target T7, FEV (Homo sapiens, UniProt Q99581 1-238).
T7 sequence: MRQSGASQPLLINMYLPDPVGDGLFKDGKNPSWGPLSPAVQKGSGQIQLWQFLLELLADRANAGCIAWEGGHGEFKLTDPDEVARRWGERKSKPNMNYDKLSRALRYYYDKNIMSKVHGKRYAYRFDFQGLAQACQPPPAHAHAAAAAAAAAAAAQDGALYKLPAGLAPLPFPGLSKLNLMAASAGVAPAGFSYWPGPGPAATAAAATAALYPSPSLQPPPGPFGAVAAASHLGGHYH
The essentials: as §1

For the next test, the target named is ETV5 (Homo sapiens, UniProt P41161 1-510). The gist of the method:
as §1

Another test deals with T8, SPIC (Homo sapiens, UniProt Q8N5J4 1-248).
T8 sequence: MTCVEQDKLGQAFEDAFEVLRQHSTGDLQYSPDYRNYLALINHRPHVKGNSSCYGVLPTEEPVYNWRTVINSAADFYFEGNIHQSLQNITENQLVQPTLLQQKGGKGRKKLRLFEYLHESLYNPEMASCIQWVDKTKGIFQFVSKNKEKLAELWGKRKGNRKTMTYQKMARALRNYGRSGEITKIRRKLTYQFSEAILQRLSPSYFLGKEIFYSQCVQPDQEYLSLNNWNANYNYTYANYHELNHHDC
The essentials: as §1

The next test has as its target ELF4 (Homo sapiens, UniProt Q99607 1-663). The gist of the method:
as §1

The target of a further test is T9, ELK4 (Homo sapiens, UniProt P28324-2 1-405).
T9 sequence: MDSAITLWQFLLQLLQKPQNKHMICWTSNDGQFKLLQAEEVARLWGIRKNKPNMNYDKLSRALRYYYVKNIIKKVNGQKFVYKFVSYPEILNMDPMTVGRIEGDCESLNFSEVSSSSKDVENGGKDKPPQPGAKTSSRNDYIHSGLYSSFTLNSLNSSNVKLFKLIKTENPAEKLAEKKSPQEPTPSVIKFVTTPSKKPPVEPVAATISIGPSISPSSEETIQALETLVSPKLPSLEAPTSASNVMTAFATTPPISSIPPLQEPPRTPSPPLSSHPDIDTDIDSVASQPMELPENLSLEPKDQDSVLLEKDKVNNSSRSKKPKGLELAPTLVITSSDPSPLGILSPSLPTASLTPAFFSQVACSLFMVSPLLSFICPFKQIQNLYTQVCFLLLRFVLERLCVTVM
The essentials:
as §1

The next test addresses T10, ETV2 (Homo sapiens, UniProt O00321 1-342).
T10 sequence: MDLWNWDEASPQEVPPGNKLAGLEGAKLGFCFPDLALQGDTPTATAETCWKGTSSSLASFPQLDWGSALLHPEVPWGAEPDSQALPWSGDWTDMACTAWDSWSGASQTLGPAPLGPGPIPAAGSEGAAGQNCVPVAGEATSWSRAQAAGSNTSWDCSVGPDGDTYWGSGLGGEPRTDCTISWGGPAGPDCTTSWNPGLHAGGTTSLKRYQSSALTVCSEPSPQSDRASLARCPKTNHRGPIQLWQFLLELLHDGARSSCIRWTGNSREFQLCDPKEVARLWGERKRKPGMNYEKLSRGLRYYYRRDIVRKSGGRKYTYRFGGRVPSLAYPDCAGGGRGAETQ
The gist of the method: as §1

The next test deals with T11, ELF3 (Homo sapiens, UniProt P78545 1-371).
T11 sequence: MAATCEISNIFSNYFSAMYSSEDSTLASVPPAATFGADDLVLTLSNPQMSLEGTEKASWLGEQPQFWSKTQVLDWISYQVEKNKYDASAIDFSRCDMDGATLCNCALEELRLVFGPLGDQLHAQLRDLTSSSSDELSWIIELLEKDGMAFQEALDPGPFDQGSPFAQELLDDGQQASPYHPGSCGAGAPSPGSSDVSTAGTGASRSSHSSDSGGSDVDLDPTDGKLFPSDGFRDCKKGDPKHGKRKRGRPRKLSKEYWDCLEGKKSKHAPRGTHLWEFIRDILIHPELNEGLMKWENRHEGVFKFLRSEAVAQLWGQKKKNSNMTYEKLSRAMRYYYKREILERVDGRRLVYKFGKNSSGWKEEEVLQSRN
The gist of the method:
as §1

For a further test, the target named is ETV1 (Homo sapiens, UniProt P50549 1-477). The gist of the method:
as §1

SPIB, sequence (Q01892 whole entry): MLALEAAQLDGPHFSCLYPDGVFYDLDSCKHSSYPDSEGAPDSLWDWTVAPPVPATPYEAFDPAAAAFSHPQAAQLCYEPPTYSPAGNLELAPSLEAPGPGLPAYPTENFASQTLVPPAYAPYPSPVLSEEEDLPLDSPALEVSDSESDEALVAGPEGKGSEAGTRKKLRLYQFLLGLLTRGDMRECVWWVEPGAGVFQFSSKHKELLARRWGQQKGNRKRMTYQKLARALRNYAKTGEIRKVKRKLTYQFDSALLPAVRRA
ETV5, sequence (P41161 whole entry): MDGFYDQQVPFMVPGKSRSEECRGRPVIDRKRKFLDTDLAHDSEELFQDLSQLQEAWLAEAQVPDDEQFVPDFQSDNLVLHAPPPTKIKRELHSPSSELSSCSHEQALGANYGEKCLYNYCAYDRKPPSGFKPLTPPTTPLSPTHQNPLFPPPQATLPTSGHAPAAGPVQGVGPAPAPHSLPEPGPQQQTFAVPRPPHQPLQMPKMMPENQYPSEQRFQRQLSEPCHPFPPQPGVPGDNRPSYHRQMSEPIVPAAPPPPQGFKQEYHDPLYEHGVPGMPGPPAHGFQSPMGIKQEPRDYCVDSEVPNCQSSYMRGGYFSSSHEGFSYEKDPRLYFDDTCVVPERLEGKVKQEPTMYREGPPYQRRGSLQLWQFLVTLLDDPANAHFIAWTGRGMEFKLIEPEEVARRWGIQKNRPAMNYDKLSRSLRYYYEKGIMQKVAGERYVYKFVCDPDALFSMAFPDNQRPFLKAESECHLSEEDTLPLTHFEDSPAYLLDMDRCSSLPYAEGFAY
ETV1, sequence (P50549 whole entry): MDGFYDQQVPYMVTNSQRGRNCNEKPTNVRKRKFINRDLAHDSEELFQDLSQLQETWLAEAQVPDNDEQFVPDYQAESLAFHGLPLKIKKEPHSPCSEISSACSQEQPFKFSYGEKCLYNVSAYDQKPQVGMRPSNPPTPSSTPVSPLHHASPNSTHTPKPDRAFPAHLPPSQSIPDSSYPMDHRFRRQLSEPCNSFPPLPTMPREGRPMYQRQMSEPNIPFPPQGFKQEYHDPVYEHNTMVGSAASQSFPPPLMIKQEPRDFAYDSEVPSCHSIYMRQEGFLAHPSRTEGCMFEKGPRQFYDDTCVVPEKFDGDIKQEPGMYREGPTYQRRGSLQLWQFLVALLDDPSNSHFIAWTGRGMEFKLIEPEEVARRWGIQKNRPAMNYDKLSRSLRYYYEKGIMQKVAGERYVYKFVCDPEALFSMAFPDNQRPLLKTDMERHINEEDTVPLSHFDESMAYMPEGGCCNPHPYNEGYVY
ELF4, sequence (Q99607 whole entry): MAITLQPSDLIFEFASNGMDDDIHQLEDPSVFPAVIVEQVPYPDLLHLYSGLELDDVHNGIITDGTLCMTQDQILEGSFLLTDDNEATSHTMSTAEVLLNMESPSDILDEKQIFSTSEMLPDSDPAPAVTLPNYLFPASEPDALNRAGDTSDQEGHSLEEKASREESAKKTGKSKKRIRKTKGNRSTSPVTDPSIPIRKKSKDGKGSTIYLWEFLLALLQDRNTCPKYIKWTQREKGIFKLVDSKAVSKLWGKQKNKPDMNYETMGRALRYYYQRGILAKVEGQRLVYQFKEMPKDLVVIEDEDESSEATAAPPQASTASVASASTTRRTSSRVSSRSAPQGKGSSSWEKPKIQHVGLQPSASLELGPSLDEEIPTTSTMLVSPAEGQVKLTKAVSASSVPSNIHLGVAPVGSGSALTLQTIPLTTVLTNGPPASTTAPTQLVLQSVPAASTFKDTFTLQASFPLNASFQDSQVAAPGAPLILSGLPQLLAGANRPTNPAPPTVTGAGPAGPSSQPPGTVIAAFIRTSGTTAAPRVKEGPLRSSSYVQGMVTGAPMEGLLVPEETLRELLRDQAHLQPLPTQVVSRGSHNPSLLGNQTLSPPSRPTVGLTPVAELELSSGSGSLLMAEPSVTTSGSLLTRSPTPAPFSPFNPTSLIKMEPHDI

In the case of CCTGCC, the binding signal in the test with FLI1 was 1.17 fold enrichment (6-mer frequency, TF over GST control); with ELK1, 1.34 fold enrichment (6-mer frequency, TF over GST control); with GABPA it was 1.25 fold enrichment (6-mer frequency, TF over GST control); with ERG, 1.3 fold enrichment (6-mer frequency, TF over GST control); with ELF1, 1.31 fold enrichment (6-mer frequency, TF over GST control); with EHF, 1.39 fold enrichment (6-mer frequency, TF over GST control). Besides, the binding signal with SPI1 is 1.28 fold enrichment (6-mer frequency, TF over GST control); in the test with SPIB it was 1.43 fold enrichment (6-mer frequency, TF over GST control); with ELK3 it was 1.13 fold enrichment (6-mer frequency, TF over GST control); with FEV it was 1.33 fold enrichment (6-mer frequency, TF over GST control); with ETV5, 1.34 fold enrichment (6-mer frequency, TF over GST control); in the test with SPIC, 1.28 fold enrichment (6-mer frequency, TF over GST control). The binding signal with ELF4 is 1.28 fold enrichment (6-mer frequency, TF over GST control); in the test with ELK4 it was 1.14 fold enrichment (6-mer frequency, TF over GST control); with ETV2, 1.26 fold enrichment (6-mer frequency, TF over GST control); with ELF3 it was 1.27 fold enrichment (6-mer frequency, TF over GST control); with ETV1, 1.26 fold enrichment (6-mer frequency, TF over GST control).

Consider CCCCAC, for which the binding signal is 1.19 fold enrichment (6-mer frequency, TF over GST control) with FLI1; 1.24 fold enrichment (6-mer frequency, TF over GST control) with ELK1; 1.19 fold enrichment (6-mer frequency, TF over GST control) in the test with GABPA; 1.2 fold enrichment (6-mer frequency, TF over GST control) with ERG; 1.24 fold enrichment (6-mer frequency, TF over GST control) in the test with ELF1; 1.34 fold enrichment (6-mer frequency, TF over GST control) with EHF. The binding signal with SPI1 was 1.22 fold enrichment (6-mer frequency, TF over GST control); in the test with SPIB, 1.25 fold enrichment (6-mer frequency, TF over GST control); in the test with ELK3 it was 1.34 fold enrichment (6-mer frequency, TF over GST control); with FEV, 1.29 fold enrichment (6-mer frequency, TF over GST control); in the test with ETV5, 1.18 fold enrichment (6-mer frequency, TF over GST control); with SPIC, 1.33 fold enrichment (6-mer frequency, TF over GST control). The binding signal in the test with ELF4 is 1.28 fold enrichment (6-mer frequency, TF over GST control); with ELK4, 1.36 fold enrichment (6-mer frequency, TF over GST control); in the test with ETV2, 1.2 fold enrichment (6-mer frequency, TF over GST control); with ELF3 it was 1.25 fold enrichment (6-mer frequency, TF over GST control); with ETV1, 1.11 fold enrichment (6-mer frequency, TF over GST control).

The record behind these values is publication PMC7862700, “An all-to-all approach to the identification of sequence-specific readers for epigenetic DNA modifications on cytosine”.
